From PubChem BioAssay (NCI)
About 83,000 compounds went through this panel and 20% of them were active in at least one assay; those are over-represented in the sample as a whole.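 Interpretation: 100, growth as untreated; towards 0, rising growth inhibition; 0, no net growth; 0 to -100, cell death. Compounds scoring below 10 were considered active.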 Calls of active or inactive are those of the source.

Key:
Assay in all cases: NCI-60 one-dose screen, 48 h (100 = growth as untreated, 0 = no growth, -100 = all killed)
Details in all cases: 10 µM unless noted
HCT-15 colon = system: HCT-15 colon
SNB-75 CNS = system: SNB-75 CNS
SNB-19 CNS = system: SNB-19 CNS
U251 CNS = system: U251 CNS
PC-3 prostate = system: PC-3 prostate
SK-MEL-5 melanoma = system: SK-MEL-5 melanoma
UACC-62 melanoma = system: UACC-62 melanoma
LOX IMVI melanoma = system: LOX IMVI melanoma
SK-MEL-28 melanoma = system: SK-MEL-28 melanoma

Measured: growth

Cc1cn(-c2cc(NC(=O)c3cncc(C#Cc4cnc5ccc(OCCCS(C)(=O)=O)nn45)c3)cc(C(F)(F)F)c2)cn1
inactive: HCT-15 colon 37.8% | SNB-75 CNS 13.6% | SNB-19 CNS 18.8% | U251 CNS 26.8% | PC-3 prostate 52.8% | UACC-62 melanoma 21.4% | SK-MEL-28 melanoma 31.5%
active: SK-MEL-5 melanoma 2.76% | LOX IMVI melanoma 9.26%

N#C/C(=C\c1ccc(N2CCCCC2)cc1)C(=O)Nc1sc2c(c1C#N)CCC2
inactive: HCT-15 colon 95% | SNB-75 CNS 86.8% | SNB-19 CNS 99.2% | U251 CNS 96.8% | PC-3 prostate 91.5% | SK-MEL-5 melanoma 98.7% | UACC-62 melanoma 90.2% | LOX IMVI melanoma 89.8% | SK-MEL-28 melanoma 95.2%

C#C[C@]1(O)CC[C@H]2[C@@H]3CC=C4c5sc(-c6ccc(OC)cc6)nc5CC[C@]4(C)[C@H]3CC[C@@]21C
active: SK-MEL-28 melanoma 4.22%
inactive: HCT-15 colon 46.9% | SNB-75 CNS 22.9% | SNB-19 CNS 63.6% | U251 CNS 42.7% | PC-3 prostate 28.2% | SK-MEL-5 melanoma 85.1% | UACC-62 melanoma 33.2% | LOX IMVI melanoma 45%

CCN1C(=O)N(CC)C2SC(N/N=C/c3cccs3)=NC21 (centres undefined)
inactive: HCT-15 colon 14.8% | SNB-75 CNS 50.6% | SNB-19 CNS 25.9% | U251 CNS 10.2% | PC-3 prostate 28.4% | UACC-62 melanoma 36.7% | SK-MEL-28 melanoma 54.2%
active: SK-MEL-5 melanoma -5.21% | LOX IMVI melanoma 8.77%

CCOC(=O)/C(F)=C/C1CC1CCc1cccc(C(F)(F)F)c1 (centres undefined)
inactive: HCT-15 colon 101% | SNB-75 CNS 102% | SNB-19 CNS 97.1% | U251 CNS 113% | PC-3 prostate 105% | SK-MEL-5 melanoma 100% | UACC-62 melanoma 96.5% | LOX IMVI melanoma 102% | SK-MEL-28 melanoma 98.8%

NS(=O)(=O)c1ccc(Nc2nc(N/N=C/c3ccc(F)cc3)nc(Nc3ccccc3)n2)cc1
inactive: HCT-15 colon 79.3% | SNB-75 CNS 96.4% | SNB-19 CNS 69.9% | U251 CNS 11.9% | PC-3 prostate 39.9% | SK-MEL-5 melanoma 38.1% | UACC-62 melanoma 60.5% | LOX IMVI melanoma 60.6% | SK-MEL-28 melanoma 63.3%

CCN1CCN(c2cc(C(=O)Nc3nc4ccc(Oc5ccnc(C(=O)NC)c5)cc4s3)cc(C(F)(F)F)c2)CC1
inactive: HCT-15 colon 26.9% | SNB-75 CNS 88.7% | SNB-19 CNS 111% | U251 CNS 76.8% | PC-3 prostate 55.6% | SK-MEL-5 melanoma 63.6% | UACC-62 melanoma 90.7% | SK-MEL-28 melanoma 76.8%

O=S(=O)(Nc1ccc(-n2cnc3cc(-c4ccc(O)cc4)ccc32)cc1)C1CC1
inactive: HCT-15 colon 85.1% | SNB-75 CNS 51.3% | SNB-19 CNS 83.6% | U251 CNS 74.6% | PC-3 prostate 83.4% | SK-MEL-5 melanoma 88% | UACC-62 melanoma 73.8% | LOX IMVI melanoma 116% | SK-MEL-28 melanoma 94.2%

COc1cc(C(=O)c2cc(C(C)=O)c3c4ccccc4ccn23)cc(OC)c1OC
inactive: HCT-15 colon 28.5% | SNB-75 CNS 45.3% | SNB-19 CNS 64.3% | U251 CNS 73.6% | PC-3 prostate 48.1% | SK-MEL-5 melanoma 22.9% | UACC-62 melanoma 38% | LOX IMVI melanoma 58.4% | SK-MEL-28 melanoma 80.9%

CCOc1c(C#N)c(Nc2ccc(S(N)(=O)=O)cc2)c(C#N)c2nnc(C)n12
inactive: HCT-15 colon 105% | SNB-75 CNS 91% | SNB-19 CNS 101% | U251 CNS 108% | PC-3 prostate 85.4% | SK-MEL-5 melanoma 97.8% | UACC-62 melanoma 91.8% | LOX IMVI melanoma 95.6% | SK-MEL-28 melanoma 110%

CCCC(=O)NC(c1cccnc1)c1cc(Cl)c2cccnc2c1O (centres undefined)
inactive: HCT-15 colon 18.5% | SNB-19 CNS 19.4% | U251 CNS 24.2% | PC-3 prostate 41.1% | SK-MEL-5 melanoma 34.3% | UACC-62 melanoma 23.8% | SK-MEL-28 melanoma 51.9%

COc1ccc(CCN2C(=O)/C(=C/c3nc(CO)cs3)SC2=S)cc1
inactive: HCT-15 colon 51.2% | SNB-75 CNS 73.1% | SNB-19 CNS 91.7% | U251 CNS 91.9% | PC-3 prostate 74% | SK-MEL-5 melanoma 98.1% | UACC-62 melanoma 79.7% | LOX IMVI melanoma 30.8% | SK-MEL-28 melanoma 97.2%

C#CCOc1ccc(C(Nc2cc(Cl)ccc2Cl)c2nnnn2C2CCCCC2)cc1 (centres undefined)
inactive: HCT-15 colon 86.4% | SNB-75 CNS 95.1% | SNB-19 CNS 86% | U251 CNS 82.7% | PC-3 prostate 76.9% | SK-MEL-5 melanoma 95.4% | UACC-62 melanoma 66.7% | LOX IMVI melanoma 97.7% | SK-MEL-28 melanoma 107%

CC1(C)CC[C@]2(C(=O)O)CC[C@]3(C)C(=CCC4[C@@]5(C)C[C@@H](O)[C@@H]6OC(c7ccccc7O)OC[C@@]6(C)C5CC[C@]43C)C2C1 (some centres undefined)
inactive: HCT-15 colon 29.8% | SNB-75 CNS 72.6% | SNB-19 CNS 59.2% | U251 CNS 28.6% | PC-3 prostate 62.9% | SK-MEL-5 melanoma 63.4% | UACC-62 melanoma 82.4% | LOX IMVI melanoma 27% | SK-MEL-28 melanoma 84.7%

N#Cc1c(-c2ccccc2)cc(-c2c[nH]c3ccccc23)nc1-c1c[nH]c2ccccc12
inactive: HCT-15 colon 99.3% | SNB-75 CNS 81.2% | SNB-19 CNS 97.6% | U251 CNS 94.3% | PC-3 prostate 92.4% | SK-MEL-5 melanoma 99.2% | UACC-62 melanoma 94.9% | LOX IMVI melanoma 100% | SK-MEL-28 melanoma 110%

Nc1nc(-c2cccc([N+](=O)[O-])c2)c(N=Nc2ccccc2[N+](=O)[O-])s1
inactive: HCT-15 colon 43.8% | SNB-19 CNS 12.4% | PC-3 prostate 46.4% | SK-MEL-5 melanoma 47% | UACC-62 melanoma 66.1% | SK-MEL-28 melanoma 88.4%
active: SNB-75 CNS -14.7% | U251 CNS -79.5% | LOX IMVI melanoma 6.53%

Oc1ccc(-c2nnc(SCc3ccc(O)c4ncccc34)o2)cc1
active: HCT-15 colon 7.43% | PC-3 prostate 9.97% | SK-MEL-5 melanoma -17.1% | UACC-62 melanoma -12.7% | LOX IMVI melanoma 7.94%
inactive: SNB-19 CNS 12.8% | U251 CNS 13.2% | SK-MEL-28 melanoma 22.7%

COc1ccc(/C=N\NC(=O)c2ccc3nc(-c4ccc(Br)cc4)[nH]c3c2)cc1
inactive: HCT-15 colon 48.1% | SNB-75 CNS 46.1% | SNB-19 CNS 19.2% | PC-3 prostate 20.8% | SK-MEL-5 melanoma 24.2% | UACC-62 melanoma 34.6% | SK-MEL-28 melanoma 13.8%
active: U251 CNS -51.5% | LOX IMVI melanoma -26%

C/C(=C(/C)C1CC1CCN(C(=O)c1ccc([N+](=O)[O-])cc1)S(=O)(=O)c1ccc(C)cc1)C1CCCCC1 (centres undefined)
inactive: HCT-15 colon 98.1% | SNB-75 CNS 106% | SNB-19 CNS 92.5% | U251 CNS 94.7% | PC-3 prostate 85.4% | SK-MEL-5 melanoma 99.4% | UACC-62 melanoma 79.7% | SK-MEL-28 melanoma 101%

O=c1[nH]c2cc(Cl)ccc2n1C1CCN(c2ccc3nnc(Cl)n3n2)CC1
inactive: HCT-15 colon 96.5% | SNB-75 CNS 73.1% | SNB-19 CNS 92.6% | U251 CNS 99.2% | PC-3 prostate 82% | SK-MEL-5 melanoma 91.6% | UACC-62 melanoma 75.8% | LOX IMVI melanoma 99.1% | SK-MEL-28 melanoma 91.1%

Cc1cc(Cl)cc(NS(=O)(=O)c2ccc(-c3cnc(C4CC4)o3)cc2)c1
inactive: HCT-15 colon 21.8% | SNB-19 CNS 36% | U251 CNS 23.9% | PC-3 prostate 17.4% | SK-MEL-5 melanoma 32.5% | UACC-62 melanoma 31.5% | SK-MEL-28 melanoma 55.4%

CNC(=O)c1cc(Oc2ccc3nc(NC(=O)c4ccc(CN5CCCN(C)CC5)c(C(F)(F)F)c4)sc3c2)ccn1
active: HCT-15 colon -21.4% | SNB-19 CNS 7.5% | U251 CNS 1.82% | SK-MEL-5 melanoma -59.9% | UACC-62 melanoma -7.16% | LOX IMVI melanoma -81.9% | SK-MEL-28 melanoma -74%
inactive: SNB-75 CNS 47.5% | PC-3 prostate 22.2%

CC1(COc2ccc3ncc(C#Cc4cncc(C(=O)Nc5cc(C(C)(C)C)on5)c4)n3n2)COC1
active: SK-MEL-5 melanoma 7.95%
inactive: HCT-15 colon 26% | SNB-75 CNS 12.8% | SNB-19 CNS 60.9% | U251 CNS 29% | PC-3 prostate 43.4% | UACC-62 melanoma 29.6% | LOX IMVI melanoma 11% | SK-MEL-28 melanoma 51.4%

C/C(=N\NC(=O)CSc1nc2sc3c(c2c(=O)n1-c1ccccc1)CCC(C)C3)c1ccc(Cl)cc1 (centres undefined)
inactive: HCT-15 colon 25.7% | SNB-75 CNS 41.5% | SNB-19 CNS 35.3% | U251 CNS 26.7% | PC-3 prostate 31.7% | SK-MEL-28 melanoma 25.4%
active: SK-MEL-5 melanoma -14.9% | UACC-62 melanoma 4.83%

COc1ccc(S(=O)(=O)NCCCNc2nccc(-n3cnc4ccccc43)n2)cc1
inactive: HCT-15 colon 92.3% | SNB-75 CNS 88.2% | SNB-19 CNS 100% | U251 CNS 94.5% | PC-3 prostate 89.7% | SK-MEL-5 melanoma 70.1% | UACC-62 melanoma 76.3% | LOX IMVI melanoma 93.4% | SK-MEL-28 melanoma 106%

COc1cc(/C=N/Nc2ccnc3cc(Cl)ccc23)cc(OC)c1O
inactive: UACC-62 melanoma 101% | SK-MEL-28 melanoma 98.4%
active: HCT-15 colon -58.9% | SNB-75 CNS -81.5% | SNB-19 CNS -24.5% | U251 CNS -87.1% | PC-3 prostate -61.1% | SK-MEL-5 melanoma -92.7% | LOX IMVI melanoma -96.2%

COc1cc(C(=O)C[n+]2ccc3ccccc3c2)cc(OC)c1OC
inactive: HCT-15 colon 98% | SNB-75 CNS 90% | SNB-19 CNS 93.5% | U251 CNS 98.3% | PC-3 prostate 88.8% | SK-MEL-5 melanoma 99.8% | UACC-62 melanoma 91.4% | LOX IMVI melanoma 97.4% | SK-MEL-28 melanoma 106%

COc1ccc(-c2cc(-c3cccc4ccccc34)n3c(n2)nc2ccccc23)cc1
inactive: HCT-15 colon 42.8% | SNB-75 CNS 35.5% | SNB-19 CNS 39.9% | U251 CNS 33.1% | PC-3 prostate 35.8% | SK-MEL-5 melanoma 30.4% | UACC-62 melanoma 33.7% | LOX IMVI melanoma 45.7% | SK-MEL-28 melanoma 70.2%
